From PubChem BioAssay
Six1-Eya2 blk: qHTS Assay for Inhibitors of the Six1/Eya2 Interaction; Homeobox protein SIX1 (Homo sapiens) + Protein phosphatase EYA2 (Homo sapiens), …; AlphaScreen GST-Six1/His-Eya2 binding, biochemical; hits give low values; activity change, % (concentration not given with the values); hit rate 0.56% among 360,000; in the data active means activity change below about -65%; inconclusive means mostly about -30% to -63%
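AlphaScreen luminescence read after one hour at 37 °C in darkness. Pin-transferred compounds met GST-Six1 and His-Eya2 protein (5X stock 250 nM/500 nM) plus glutathione donor and Ni-chelate acceptor beads (5X, 50 ug/mL).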
TDP1 block: qHTS Assay for Inhibitors of Tyrosyl-DNA Phosphodiesterase (TDP1). Tyrosyl-DNA phosphodiesterase 1 (Homo sapiens), Q9NUW8. recombinant TDP1, AlphaScreen DNA substrate cleavage. Potency, µM (doses to about 130 µM), for the others: at the highest dose activity change, negative = inhibition, most hits filed as inhibitors. hit rate 0.28% among 350,000. AID 485290, 2010; further: potency means the concentration at half of the fitted maximal effect; nearly all actives have a fitted effect of over 40% in size
Target sequence (Q9NUW8 whole entry, looked up): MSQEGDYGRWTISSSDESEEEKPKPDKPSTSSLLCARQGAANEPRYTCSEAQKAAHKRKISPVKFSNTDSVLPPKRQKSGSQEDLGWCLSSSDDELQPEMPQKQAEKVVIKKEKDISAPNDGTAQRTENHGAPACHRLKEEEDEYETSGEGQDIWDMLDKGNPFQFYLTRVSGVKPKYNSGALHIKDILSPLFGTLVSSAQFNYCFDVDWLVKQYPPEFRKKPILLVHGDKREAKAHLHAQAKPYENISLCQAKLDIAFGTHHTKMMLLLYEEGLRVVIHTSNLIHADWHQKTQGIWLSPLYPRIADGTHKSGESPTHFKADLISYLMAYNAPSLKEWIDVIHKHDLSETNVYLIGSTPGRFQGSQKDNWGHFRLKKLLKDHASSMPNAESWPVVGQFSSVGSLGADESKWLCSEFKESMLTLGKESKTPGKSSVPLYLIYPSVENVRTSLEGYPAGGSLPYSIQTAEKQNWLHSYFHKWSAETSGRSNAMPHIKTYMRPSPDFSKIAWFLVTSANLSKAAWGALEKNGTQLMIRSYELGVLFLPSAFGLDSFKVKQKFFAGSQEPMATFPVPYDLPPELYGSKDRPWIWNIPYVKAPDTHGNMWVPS
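Steps: enzyme plus compound, 15 min RT; add biotin/phosphotyrosine-FITC oligonucleotide (15 nM final), react 5 min; add donor/acceptor beads (10 ug/ml final), 10 min; read AlphaScreen. Tdp1 at 1 nM final.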
CtBP-E1A blk: qHTS Assay for Inhibitors of the CtBP/E1A Interaction. CtBP / adenovirus E1A interaction (AlphaScreen). AlphaScreen GST-E1A/His-CtBP binding, 1536-well; hits give low values. activity change, % (concentration not given with the values). hit rate 0.49% among 340,000; in the data active means activity change below about -65%; inconclusive means mostly about -30% to -63%
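Steps: dispense buffer (Tris pH 8.0, NaCl 300 mM, TCEP 1 mM, BSA, Tween 20); add 5X protein mix (GST-E1A, His-CtBP, 125 nM each); pin 23 nL compound; 2 h at 37 °C, dark; add 5X beads (50 ug/mL); 1 h; read.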
IL-1B inflam inh: qHTS for Inhibitors of Inflammasome Signaling: IL-1-beta AlphaLISA Primary Screen; activity change, % at 57.5 µM; hit rate 4.7% among 360,000; THP-1 LPS/ATP IL-1B secretion, AlphaLISA, 16 h; hits give low values; AID 743279, 2014; in the data active means activity change below about -50%; inconclusive means mostly about -30% to -49%
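Secreted IL-1B measured by AlphaLISA bead assay after 16 h compound exposure of THP-1 cells; compounds (final up to 57.5 uM) added 1 h before LPS (250 ng/mL) and ATP (1.25 mM) stimulation; lower signal means less secretion.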
TDP1 cell CPT: qHTS for Inhibitors of human tyrosyl-DNA phosphodiesterase 1 (TDP1): qHTS in cells in presence of CPT | hit rate 12% among 420,000 | chicken DT40 Tdp1-/-;hTDP1 cells + 20 nM CPT, ATP luminescence, 48 h | Potency, µM (highest dose often 46.2 µM), for inactives: at the highest dose activity change, negative = growth inhibition, usual class: inhibitors; further: potency means the concentration at half of the fitted maximal effect; nearly all actives have a fitted effect of over 55% in size
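Chicken DT40 Tdp1-/- cells stably complemented with human TDP1 were seeded at 400 cells/well in medium containing 20 nM camptothecin, exposed to pin-transferred compounds, and grown at 37 °C for at least 48 hr. Viability was read as ATP luminescence.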
TDP1 cell noCPT: qHTS for Inhibitors of human tyrosyl-DNA phosphodiesterase 1 (TDP1): qHTS in cells in absence of CPT | DT40 Tdp1-/- hTDP1 cells, no CPT, ATP luminescence, 48 h | Potency, µM (top dose mostly 46.2 µM), for inactives: top-dose activity change, negative = growth inhibition, hits mostly inhibitors | hit rate 15% among 420,000 | AID 686978, 2013; further: potency means the concentration at half of the fitted maximal effect; nearly all actives have a fitted effect of over 55% in size
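No-CPT arm: Tdp1-/-;hTDP1 DT40 cells (400/well) plus compounds, incubated ≥48 hr at 37 °C. Readout CellTiter-Glo luminescence.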
The depositor's hits bear a star; i = inactive; ? = inconclusive; · = no result shown; [ ] = dose if it differs, or a comment. Rows were chosen to be rich in hits. Some 18% of all compounds tested hit in one or more screens of this group. Unless noted, the call rests on the fitted dose curve; in most records, active means well fitted curve in the direction sought with a large enough effect; inconclusive means small, poorly fitted or top-dose-only effect, or another doubt; inactive means no such curve, though single readings can be large; an effect the other way counts as inactive or inconclusive. On the % scale 0 is the no-effect control and ±100 the full control effect.

SMILES	Six1-Eya2 blk	TDP1 block	CtBP-E1A blk	IL-1B inflam inh	TDP1 cell CPT	TDP1 cell noCPT
O=S(=O)(Cc1ccccc1)NC1c2ccccc2Oc2ccccc21	-7	·	-2	-17	15µM*	21µM*
COc1cc(/C=C/C(=O)O)cc(S(=O)(=O)NNC(=O)c2cc(C)oc2C)c1OC	-19	16µM*	-16	1	6%	-6%
Cn1ncc(C#N)c1NC(=O)C1CC(c2c(F)cccc2Cl)=NO1 (stereo not drawn)	1	4%	9	23	-19%	-16%
CCc1cccc(C)c1NC(=O)Cn1c(=O)n(-c2ccc(C)cc2)c(=O)c2c1cnn2C	·	6%	·	·	-18%	-1%
Cc1noc(C)c1-c1cc(Nc2ccc(F)cc2)ncn1	·	7%[56.1 µM]	·	·	-28%	-18%
O=C(C1COc2ccccc2O1)N1CCN(c2ccc([N+](=O)[O-])cc2)CC1 (stereo not drawn)	-9	-15%	0	-84*	?	21µM*
C#CCN(C[C@@H]1[C@@H](OC(=O)NCc2ccccc2F)[C@@H](OC(=O)NCc2ccccc2F)Cn2c(=O)ccc(=O)n21)S(=O)(=O)c1ccc(C)cc1	-8	·	-9	-111*	4.1µM*	2.6µM*
COc1ccc(NC(=O)CCCn2c(=O)c3sccc3n(Cc3ccc(C)cc3)c2=O)cc1	10	2%	-5	-1	-25%	?
O=[N+]([O-])c1cc(S(=O)(=O)Nc2ccccc2)ccc1N1CCN(c2ccc(O)cc2)CC1	-16	-1%	-3	-4	?	?
O=C(Nc1cccc(S(=O)(=O)N2CCOCC2)c1)c1ccc2ccccc2n1	-14	1%	·	-16	?	?
CCN(C(=O)COC(=O)/C=C/c1cccc(Cl)c1)c1c(N)n(Cc2ccccc2)c(=O)[nH]c1=O	0	0%	-8	8	23µM*	?
Cc1nccn1Cc1ccccc1	5	·	-1	-17	9%	-2%
COCCN(C(=O)COC(=O)/C=C/c1ccc(C)o1)c1c(N)n(Cc2ccccc2)c(=O)[nH]c1=O	0	4%	2	i	-7%	-24%
O=C(C1CC1)N1CCc2cc(Br)cc(S(=O)(=O)N3CCCCCC3)c21	-7	5%	-7	-1	?	21µM*
O=C(Cc1csc(NC(=O)Nc2ccc(Cl)cc2)n1)NC1CCCC1	-1	0%	-3	-53*	?	?
Cc1ccc(CCNC(=O)c2nn(C)c3c2CS(=O)(=O)c2ccccc2-3)cc1	11	2%	-12	0	?	?
Cc1ccc(-c2n[nH]c(=S)n2/N=C/c2ccc(C)s2)cc1	-10	4%	-9	-7	-5%	-6%
C=CCOC(=O)C1=C(C)NC(C)=C(C(=O)OCC=C)C1c1ccc(C)o1	-25	·	1	-77*	?	?
O=C(CCNC(=O)c1ccc(Cl)cc1)Nc1cccc(S(=O)(=O)N2CCCCC2)c1	-6	1%	2	-13	18µM*	23µM*
CCc1ccc2nc(NC(=O)C3CSC4(C)CCC(=O)N34)sc2c1 (stereo not drawn)	-15	·	-5	-55*	-28%	?
COc1ccccc1-c1nc2c(c(SCc3cc(C)ccc3C)n1)Cc1c(CO)cnc(C)c1O2	·	0%	·	·	9.2µM*	10µM*
CCc1ccc(NC(=O)c2cc3sc(Cl)cc3n2C)cc1	·	-3%	·	·	?	?
